Test results published in PubChem BioAssay AID686970 (National Center for Advancing Translational Sciences (NCATS), 2013).
Screen size: about 360,000 compounds; about 6,000 (1.7%) were called active. A call without a number means that no potency is given here. Another 8% or so got no clear call; they are omitted. Calls come from the whole dose curve; as a rule, active = well fitted cell-killing curve with a large enough effect; inconclusive = small, poorly fitted or top-dose-only effect, or effect the other way; inactive = flat fitted curve, though single readings scatter. This excerpt belongs to a sample that is enriched for actives.

Assay: qHTS for induction of synthetic lethality in tumor cells producing 2HG: qHTS for the HT-1080-NT fibrosarcoma cell line;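 note: NT is the 2HG producing partner of a matched IDH1 knockdown line; nearly all actives have a fitted effect of over 55% in size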
Conditions: HT-1080-NT fibrosarcoma viability, CellTiter-Glo ATP luminescence, 48 h; series mostly up to 46.1 µM
Outline: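 Viability of the 2HG-overproducing fibrosarcoma line after 48 hours of compound exposure at 37 degrees C was determined by luminescence with CellTiter-Glo, and concentration-effect curves were then fitted and categorized.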
Potency is the fitted concentration of half-maximal effect.

Structure (SMILES) | Potency
Cc1nnc(OCC(=O)NCCC2=CCCCC2)c2ccccc12 | inactive
CCC(C(=O)OCC(=O)Nc1ccc(C(=O)Nc2ccc(OC)cc2)cc1)c1ccccc1 (centres undefined) | 18.4 µM (active)
O=C1NC(c2ccc(-c3ccccc3[N+](=O)[O-])o2)C(C(=O)c2ccc(Cl)cc2)C(O)(C(F)(F)F)N1 (centres undefined) | 16.4 µM (active)
CC(O)(c1cccc(F)c1)c1nc(-c2ccc3c(c2)OCO3)cs1 (centres undefined) | inactive
Cc1cc(NC(=O)CCC(=O)N(CC(=O)NC2CCCC2)c2ccc(F)cc2)no1 | inactive
Cc1ccccc1N(C(=O)CNC(=O)c1cccs1)C(C(=O)NC1CCCC1)c1ccncc1 (centres undefined) | inactive
Cc1ccc(SCC(=O)NC(=O)NCc2ccco2)c(C)c1 | inactive
COc1ccc(C(=O)OCC(=O)Nc2cc(C)on2)cc1F | inactive
CSc1ccccc1NC(=O)COC(=O)CCCOc1ccc(C)cc1 | inactive
Cn1nccc1NC(=O)Nc1ccc(OC(F)(F)F)cc1 | inactive
CCCCc1ccc(S(=O)(=O)NC(=O)C2(C)CCN2C(=O)c2c(C)noc2C)cc1 (centres undefined) | inactive
NC(CSC(c1ccccc1)(c1ccccc1)c1ccc(-c2ccccc2)cc1)C(=O)O (centres undefined) | inactive
CCc1ccccc1OCC(=O)Nc1nnc(C2CC2)s1 | inactive
COCCNc1nc(Nc2ccccc2Cl)c2sc(-c3ccccc3)cc2n1 | inactive
COc1ccc(S(=O)(=O)N2CCC(C(=O)NCc3ccco3)CC2)cc1C | inactive
Cc1ccc(CCC(=O)Nc2ncc(Cc3cc(Cl)ccc3Cl)s2)o1 | 1.16 µM (active)
O=C(OCc1cn([C@@H]2C[C@H](c3ccc(Cl)cc3)N(Cc3cccs3)C[C@H]2O)nn1)c1ccccc1 | inactive
O=C(NN=Cc1ccc2c(c1)CCC2)c1ccccc1O | inactive
Cc1cc2oc(=O)cc(CN(C)Cc3ccccc3)c2cc1Cl | inactive
CC1(C(=O)NS(=O)(=O)c2cccs2)CCN1C(=O)Cc1ccc(-c2ccccc2)cc1 (centres undefined) | inactive
COCCCNC(=O)c1ccc(-c2c(C)noc2C)c2ccoc12 | inactive
CC(=O)C1C(c2cccc(Oc3ccccc3)c2)NC(=O)NC1(O)C(F)(F)F (centres undefined) | inactive
O=c1[nH]c(CCl)nc2cc(-c3ccc(Cl)cc3)sc12 | 16.4 µM (active)
CCCNC(=O)C1(C)CCN1C(=O)Cc1ccc(-c2ccccc2)cc1 (centres undefined) | inactive

Structure (SMILES) | Potency
COc1cccc(C(=O)Nc2ccc(N3CCCC3)cc2)c1 | 20.6 µM (active)
COc1ccc(CN2CCC(C)(Oc3cccc(F)c3)C2)c2ccccc12 (centres undefined) | inactive
O=C(Nc1cc(Br)ccc1F)c1nc[nH]c1C(=O)NCc1ccccc1 | inactive
CN(C)CCCn1c(=O)n(Cc2ccccc2)c(=O)c2c3c(sc21)CCCCC3 | 16.4 µM (active)
COc1ccc(CN2C[C@H]3CON(C)[C@H]3C[C@H]2c2ccc(-c3cccc(F)c3)cc2)cc1 | inactive
COc1cc(C=C(OC(C)=O)c2ccc3c(c2)OCO3)cc(OC)c1OC | inactive
COc1ncnc2c1ncn2CCCNCCN1CCOCC1 | inactive
CC(NC(=S)Nc1ccccc1)C1COc2ccccc2O1 (centres undefined) | inactive
C=CCn1c(CC(=O)Nc2cccc(OC)c2)nnc1SCC(=O)NC1CCCCC1 | inactive
Cc1ccccc1OS(=O)(=O)c1cccc([N+](=O)[O-])c1 | inactive
COc1ccc(C(C)(C)C)cc1NC(=O)CN(C)C1=NS(=O)(=O)c2ccccc21 | inactive
O=C1NC(c2ccccc2)Oc2ccccc21 (centres undefined) | inactive
O=c1c2c3c(sc2n(CCN2CCCC2)c(=O)n1Cc1ccccc1)CCCCC3 | inactive
COc1ccc2[nH]c(=O)c(CN(Cc3nnnn3CCc3ccccc3)CC3CCCO3)cc2c1 (centres undefined) | inactive
CCOC(=O)[C@]12CCCC=C1N(Cc1ccc3c(c1)OCO3)C(=O)[C@H](CC(=O)N1CCN(C(=O)c3ccco3)CC1)C2 | inactive
CCn1cc(CN2CCC(C(=O)Nc3cccc(-c4cccc(Cl)c4)c3)CC2)c(C)n1 | 20.6 µM (active)
CC1(Oc2ccc(Cl)cc2)CCN(Cc2csc3ccccc23)C1 (centres undefined) | inactive
CCOC(=O)C1CCCN(C(=O)c2cc(-c3cccs3)oc2C)CC1 (centres undefined) | inactive
CCc1nc2c(OCCc3cccc(OC)c3)cccn2c1N(C)C(=O)c1ccc(C)cc1 | inactive
O=C1CC(c2ccccc2)=NN1c1ccc([N+](=O)[O-])cc1 | 14.6 µM (active)
COC(=O)C1(C(=O)OC)C[C@H](c2ccccc2)N(Cc2ccccc2OC)[C@@H]1c1ccccc1 | inactive
CCCCCCn1c(=O)n2n(c1=O)C[C@]1(OC(=O)NCc3ccc(OC)c(OC)c3)CN(S(=O)(=O)c3ccc(C)cc3)C[C@]1(O)C2 | inactive
COc1ccccc1CNC(=O)c1cc(-c2cc(F)ccc2OC)n[nH]1 | inactive
COC(=O)c1ccc2nc(-c3ccc(Cl)cc3)c(Cc3cccc(F)c3)n2c1 | inactive

Structure (SMILES) | Potency
COc1ccc(C(=O)OCC(=O)NCCCc2ccccc2)cc1OC | inactive
COC(=O)C1=CN(Cc2ccc(OC)c(OC)c2)C=C(C(=O)OC)C1c1cccs1 | inactive
COc1cccc(CNC(=O)[C@@H]2CCCN2C(=O)[C@@H]2CCCN2C(=O)c2ccccc2)c1 | inactive
CC1(C(=O)NS(=O)(=O)c2ccccc2)CCN1C(=O)Cc1ccc(-c2ccccc2)cc1 (centres undefined) | inactive
CC1(C)CCSC(/C=C/c2ccccc2)=N1 | 23.1 µM (active)
Cc1ccc(-c2nn(-c3ccccc3)cc2C(=O)Nc2cccc(S(=O)(=O)N3CCOCC3)c2)cc1 | inactive
COc1cc(C(=O)OCCCN2CCOCC2)cc(OC)c1OC | inactive
CCCNC(=O)C1(C)CCN(C(=O)c2ccccc2OC(F)(F)F)C1 (centres undefined) | inactive
CCNC(=O)c1ccc(OCC(=O)Nc2ccc(F)cc2)c(OC)c1 | inactive
CCCOc1ccc(/C=N/NC(=O)C2CC2)c(OCCC)c1 | inactive
COc1ccc(C2=NOC(C(=O)NCc3ccco3)C2)cc1OC (centres undefined) | 6.31 µM (active)
COC(=O)C[C@H]1C[C@@H]2c3cc(N(C)C)ccc3O[C@@H]2[C@H](CO)O1 | inactive
CCCCn1nnnc1C1(C)CCC(=O)N1Cc1ccc(OC)c(OC)c1 (centres undefined) | inactive
CCOc1ccc(NC(=O)CSc2nnc3c(n2)[nH]c2ccc(S(=O)(=O)N4CCOCC4)cc23)cc1 | inactive
CC(C)c1ccccc1OCC(O)CN(CC(O)COc1cccc2ccccc12)C(C)C (centres undefined) | 18.4 µM (active)
CC1(C)NC(=O)N(CC(=O)Nc2ccc(-c3ccccc3)cc2)C1=O | inactive
O=C(Nc1ccc2c(c1)OCCO2)C(C1CC1)N1CCC(Cc2ccccc2)CC1 (centres undefined) | inactive
O=C(O)c1ccccc1Cc1ccc(F)c2ccccc12 | inactive
CCOC(=O)C1(C)CCCN(C(=O)c2ccc(N(C)C)cc2)C1 (centres undefined) | inactive
Clc1ccc(-c2cccc3nccn23)cc1 | inactive
COc1cc(OC)c2c(-c3cccc(-c4cccc(N)c4)c3)cc(=O)oc2c1 | 6.51 µM (active)
Cc1cc(C)n(-c2nc(C(F)(F)F)nc3ccccc23)n1 | inactive
C[C@H](O)[C@@H]1C(=O)N2CCc3c([nH]c4ccccc34)[C@@H]2C[C@@H]1N(C)C(=O)Nc1ccc(F)cc1 | inactive
COc1ccccc1CN1CCN(C(c2ccccc2)c2ccccc2)CC1 | inactive

Structure (SMILES) | Potency
CN(C)CCOCCOc1ccc(Cl)c2ccccc12 | 18.4 µM (active)
O=S1(=O)CC(N2CCN(Cc3ccccc3F)CC2)CN1Cc1cn(Cc2ccccc2)nn1 (centres undefined) | inactive
COc1ccc(NC(=O)N(C)C[C@@H]2OCc3cn(nn3)CCCC(=O)N([C@H](C)CO)C[C@H]2C)c(OC)c1 | inactive
Cc1ccc(-c2ccc(CN3C(C(C)C)C(=O)N(Cc4cn(CCC5OCCCO5)nn4)CCS3(=O)=O)cc2)cc1 (centres undefined) | inactive
CCOC(=O)N1C(=O)C[C@](Sc2ccc(C)cc2)(C(=O)OC)[C@H]1c1ccccc1 | inactive
COc1cccc(C(=O)Nc2ccc(N3CCN(C(=O)c4ccco4)CC3)cc2)c1 | 23.1 µM (active)
COc1cccc(-n2cc(C(=O)O)c3ccccc3c2=O)c1 | 14.1 µM (active)
Cc1cccc(NC(=O)COC(=O)c2ccccc2OCc2cccc(Br)c2)c1 | inactive
CSc1nc2ccc(NC(=O)c3c(F)cccc3F)cc2s1 | inactive
COc1ccc(C(N)c2csc(NC(=O)Nc3cccc(C(F)(F)F)c3)n2)cc1 (centres undefined) | 20.6 µM (active)
CCc1nc2c(=O)[nH]cnc2o1 | inactive
COc1ccc(C(=O)NCC2CCCO2)cc1S(=O)(=O)NCc1ccc(Cl)cc1 (centres undefined) | inactive
O=C(COC(=O)c1ccccc1C(=O)N1CCN(c2ccccc2)CC1)NCc1ccccc1 | inactive
COc1ccc(Br)c(Cn2c(C)c(C(=O)NCc3cccs3)sc2=O)c1 | inactive
C=CC(=O)OCCOCCOCCOCCOC(=O)C=C | 20.6 µM (active)
CCN1C(=O)[C@@H]2[C@@H]3CN(S(=O)(=O)c4ccccc4C)[C@@H](c4ccc(Cl)cc4)[C@@H]3C(=O)C[C@@H]2C1=O | inactive
CCCCNC(=O)C[C@@H]1C[C@@]2(C(=O)OCC)CCC=C2N(Cc2cccc3ccccc23)C1=O | inactive
O=C(CCCOc1ccc(Cl)cc1Cl)NNC(=O)C1CCC1 | inactive
CCc1nc2ccc(C(=O)Nc3cccc(OC)c3)cn2c1N(CCC(C)C)CCN(C)C | 18.4 µM (active)
CCC(C(=O)NCc1ccccc1)n1c(Cc2cc(F)cc(F)c2)nc2ccccc21 (centres undefined) | inactive
CCCNC(=O)C[C@@H]1CC[C@@H]2[C@H](COC[C@H](O)CN2C(=O)c2cc(Cl)cc(Cl)c2)O1 | inactive
CN1CN(C)c2ccc([N+](=O)[O-])c3cccc1c23 | inactive
